Inconclusive results are not listed. A call without a number means that no potency is given here. Calls of active or inactive are those of the source. The call rests on the fitted dose curve; in most records, active means well fitted inhibition curve with a large enough effect; inconclusive means small, poorly fitted or top-dose-only effect; inactive means no such curve, though single readings can be large or run the other way.
Potency means the concentration at half of the fitted maximal effect.

This assay is described as follows: qHTS assay for measurement of the activity of small molecule inhibitors on Zika virus induced Caspase-3 activity in human iPSC derived neural progenitor cells (hNPCs) (AID 1224857). Further: nearly all actives have a fitted effect of over 65% in size. The note with it: hNPCs ZIKV-induced caspase-3/7, Caspase-Glo luminescence, 6 h; series mostly up to 45.7 µM. From the text:
National Center for Advancing Translational Sciences [NCATS]
Johns Hopkins University School of Medicine
Increase in the Caspase-3 activity indicates an activation of apoptosis cell death pathway caused by Zika virus infection in certain types of neuronal cells including human neural progenitor cells (hNPCs), astrocytes, and astrocytoma cell line (SNB-19). This cell-based caspase-3 activity assay measures the increased caspase-3 activity in the human iPSC derived neural progenitor cells (hNPCs) after a 6-hour Zika virus infection with a luminescence readout. A decrease in the luminescence signal in this assay by small molecule treatment indicates an inhibitory effect of that small molecule on the Zika virus induced caspase-3 activity that may correlate with its effect on reduction of Zika virus caused cell death.
The medium for hNPCs consists of DMEM/F12, N2 supplement (ThermoFisher, Cat.# 17502048), NEAA (ThermoFisher, Cat. # 11140050), 2 ug/ml heparin, 2 uM cyclopamine, and B27 (ThermoFisher, Cat. # 17504044). A Caspase-Glo 3/7 assay kit (catalog number G8092; Promega, Madison, WI) was used to detect caspase-3 activity induced by Zika virus infection in human cells. The reagent mixture was reconstituted as described in the protocol from the manufacturer. Polystyrene tissue culture treated and PDL coated white plates were obtained from Greiner Bio-One (Monroe, NC). Cells were seeded in 384- or 1536-well assay plates and cultured at 37 C with 5% CO2 for 16 to 20 hours. The typical cell seeding density in the 1536-well plate assay is 350 cells/well in 3 ul medium for hNPCs in tissue culture treated plates. Compounds were added to cells and incubated for one hour before addition of ZIKV solution to cells (2 FFU/cell). After incubation at 37 C with 5% CO2 for 6 hours, the reagent mixture of Caspase-Glo 3/7 assay kit was added to each well, followed by incubation at room temperature for 30 minutes. The luminescence intensity of the assay plates was measured using a ViewLux plate reader (PerkinElmer). Data were normalized by using the cell-containing wells without ZIKV as a negative control (0% induction of caspase 3/7 activity) and wells containing ZIKV infected cells (Caspase-3 activity induced) as a positive control (100% induction of caspase 3 activity). The percentage inhibitions of the increased Caspase-3 activity by small molecule inhibitors were then calculated.
Regarding `CC(C)=CC[C@@H](O)C1=CC(=O)c2c(O)ccc(O)c2C1=O`, the Potency entry is “inactive”.
The value for `C[C@H](NC(=O)C(=O)Nc1ccccc1C(C)(C)C)C(=O)N[C@@H](CC(=O)O)C(=O)COc1c(F)c(F)cc(F)c1F` was 2.35 µM (active); that for `CC(C)(C)COc1ccc(-n2cc(C(=O)O)cn2)cc1C#N` was 14.8 µM (active); that for `CCCCCCCCCCCC1=C(O)C(=O)C=C(O)C1=O` was “inactive”.
`Cc1cccc(C)c1OCC(C)N` (stereo not given): the Potency result was “inactive”.
For `NS(=O)(=O)c1ccc(NC2=CC(=O)c3ccccc3C2=O)cc1`, the Potency result is “inactive”.
For `c1cc(-c2sc(-c3ccncc3)c(-c3ccncc3)c2-c2ccncc2)ccn1`, the Potency result is “inactive”.
As to `NC(N)=Nc1nc(CSCC/C(N)=N/S(N)(=O)=O)cs1`, the Potency result is “inactive”.
For `CC(=O)O[C@]1(C(C)=O)CC[C@H]2[C@@H]3C=C(Cl)C4=CC(=O)[C@@H]5C[C@@H]5[C@]4(C)[C@H]3CC[C@@]21C`, the Potency result was “inactive”.
As for `C[C@]12CCC3c4ccc(O)cc4CCC3C1CCC2=O` (stereo not given in full), the Potency entry is “inactive”.
As for `COc1ccccc1N1CCN(CCCNc2cc(=O)n(C)c(=O)n2C)CC1`, the Potency result is “inactive”.
Regarding `Nc1ncnc2ccccc12`, the Potency result was “inactive”.
For `CO[C@H]1C[C@@H]2CC[C@@H](C)[C@@](O)(O2)C(=O)C(=O)N2CCCC[C@@H]2C(=O)O[C@H]([C@H](C)C[C@@H]2CC[C@H](OP(C)(C)=O)[C@H](OC)C2)CC(=O)[C@H](C)C=C(C)[C@@H](O)[C@@H](OC)C(=O)[C@H](C)C[C@H](C)C=CC=CC=C1C`, the Potency entry is “inactive”.
With `Cc1nnc(C(C)C)n1C1C[C@H]2CC[C@@H](C1)N2CC[C@H](NC(=O)C1CCC(F)(F)CC1)c1ccccc1` (stereo not given in full), the Potency result is “inactive”.
Turning to `COc1cc(NC(=O)c2ccc(-c3ccc(Cl)cc3)o2)cc(OC)c1`, the Potency result is “inactive”.
Consider `CCN(CC)CCOc1ccc(C(=C(Cl)c2ccccc2)c2ccccc2)cc1`, for which the Potency entry is “inactive”.
Regarding `O=C(Nc1c(Cl)cncc1Cl)c1ccc(OC(F)F)c(OCC2CC2)c1`, the Potency entry is “inactive”.
In the case of `O=C(O)c1c(Cl)c(Cl)c(Cl)c(Cl)c1-c1c2cc(I)c(=O)c(I)c-2oc2c(I)c(O)c(I)cc12`, the Potency entry was “inactive”.
For the molecule `CN(C)Cc1cccc(N=C(c2ccccc2)c2c(O)[nH]c3cc(C(=O)N(C)C)ccc23)c1`, the Potency result is “inactive”.
`COc1cccc2c1CCCC2CCCN1CCN(C2CCCCC2)CC1` (stereo not given): the Potency entry was “inactive”.
Take `O=C1c2ccccc2-[n+]2ccc3c([nH]c4ccccc43)c21`: the Potency is 1.05 µM (active).
Consider `COCCOC(=O)C1=C(C)NC2=C(C(=O)CC(c3ccccc3OC)C2)C1c1cccc(O)c1` (stereo not given), for which the Potency result is “inactive”.
In the case of `CC/C(=C(\c1ccccc1)c1ccc(OCCN(C)C)cc1)c1ccccc1`, the Potency entry is “inactive”.
The value for `CO[C@H]1C[C@@H]2CC[C@@H](C)[C@@](O)(O2)C(=O)C(=O)N2CCCC[C@@H]2C(=O)O[C@H]([C@H](C)C[C@@H]2CC[C@H](OC(=O)C(C)(CO)CO)[C@H](OC)C2)CC(=O)[C@H](C)C=C(C)[C@@H](O)[C@@H](OC)C(=O)[C@H](C)C[C@H](C)C=CC=CC=C1C` was “inactive”; that for `CC(C)(C)c1ccc(C(O)CCCN2CCC(C(O)(c3ccccc3)c3ccccc3)CC2)cc1` (stereo not given) was “inactive”.
Take `O=c1ccn([C@@H]2O[C@H](CO)[C@H](O)[C@H]2O)c(=O)[nH]1`: the Potency result is “inactive”.
As for `COc1ccc2c(Oc3ccc(NC(=O)c4c(C)n(CC(C)(C)O)n(-c5ccccc5)c4=O)nc3)ccnc2c1`, the Potency entry was “inactive”.
For the molecule `CCn1c(C(=O)N(C2CC2)C2CC2)cc2c3c(ncn3C)c(Nc3cc(C)n(C)n3)nc21`, the Potency result was “inactive”.
In the case of `O=C(O)c1cc(O)c2c(c1)C(=O)c1cccc(O)c1C2=O`, the Potency is 38.2 µM (active).
As for `CN(C)C1CCN(C(=O)c2ccc(NC(=O)Nc3nc(N4CCOCC4)nc(N4CCOCC4)n3)cc2)CC1`, the entry is “inactive”.
The value for `Cc1cnc(C(=O)O)c[n+]1[O-]` was “inactive”; that for `CC(=O)OC1C(C)OC(Oc2c(-c3ccc(O)cc3)oc3cc(O)cc(O)c3c2=O)C(O)C1OC(C)=O` (stereo not given) was “inactive”.
The value for `CS(=O)c1ccc(-c2nc(-c3ccc(F)cc3)c(-c3ccncc3)[nH]2)cc1` (stereo not given) was “inactive”; that for `NC(CO)(CO)CCc1ccc(Sc2cccc(OCc3ccccc3)c2)cc1Cl` was “inactive”.
As to `CC1(C)Cc2c(sc(NC(=S)NC(=O)c3ccccc3)c2C(=O)O)CO1`, the Potency was 20.9 µM (active).
For the molecule `CCOc1ccc(Nc2nc(-c3c(C)nc4ccccn34)cs2)cc1`, the Potency result was “inactive”.
In the case of `COc1ccc2cccc(CCNC(C)=O)c2c1`, the Potency result was “inactive”.
As for `CO[C@@H](C(=O)N1Cc2[nH]nc(NC(=O)c3ccc(N4CCN(C)CC4)cc3)c2C1)c1ccccc1`, the entry is “inactive”; as for `CC(C)NCC(O)COc1cccc2[nH]ccc12` (stereo not given), “inactive”; as for `Cc1ccc(F)c(NC(=O)Nc2ccc(-c3cccc4[nH]nc(N)c34)cc2)c1`, “inactive”.
